Drawing on PubChem BioAssay (NCATS), this text covers Potency and outcome for 15 compounds.

Assay [1] is described as follows: P-glycoprotein substrates identified in KB-3-1 adenocarcinoma cell line, qHTS therapeutic library screen (AID 1346986). Further: nearly all actives have a fitted effect of over 60% in size.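 Further: potency means the concentration at half of the fitted maximal effect; potency is for cytotoxicity meaning loss of cell viability.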 The method in brief:
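Counter-screen: cherry-picked hits retested in the KB pair and in HEK-293 pcDNA/MDR-19 cells ± tariquidar. Primary screen used 72 h CellTiter-Glo viability in KB-3-1 and KB-8-5-11.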

The nature of assay [2]: P-glycoprotein substrates identified in KB-8-5-11 adenocarcinoma cell line, qHTS therapeutic library screen (AID 1346987). Further: nearly all actives have a fitted effect of over 65% in size. Further: potency means the concentration at half of the fitted maximal effect. Summed up:
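P-gp-mediated resistance screen: KB-8-5-11 cells treated 72 h with compounds in dose-response. CellTiter-Glo viability.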
In general terms: qHTS replaces the single test concentration by a dilution series.

A short description of assay [3]: NS1 protein of Zika virus - qHTS assay to identify small molecule inhibitors in human HEK 293 cells (AID 1347053). Further: series mostly up to about 46 µM; nearly all actives have a fitted effect of over 55% in size. Summed up:
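HEK 293 cells, seeded 20 h at 37 C, were pretreated with compound 1 h, then infected with ZIKV MR766 (MOI = 0.5) for 24 h. NS1 was read by TR-FRET with two anti-NS1 antibodies, normalized to uninfected and infected wells.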

The nature of assay [4]: qHTS of pediatric cancer cell lines to identify multiple opportunities for drug repurposing: Primary screen for TC32 cells (AID 1347089). Further: nearly all actives have a fitted effect of over 60% in size. Further: potency means the concentration at half of the fitted maximal effect. The method in brief:
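In the primary qHTS, MIPE compounds were tested at 11 concentrations (0.78 nM to 46 µM) and NPC compounds at 8 (0.59 nM to 46 µM) on TC32 cells for 48 h. CellTiter-Glo luminescence gave viability.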

A short description of assay [5]: qHTS of pediatric cancer cell lines to identify multiple opportunities for drug repurposing: Primary screen for DAOY cells (AID 1347090). Further: nearly all actives have a fitted effect of over 55% in size. Further: potency means the concentration at half of the fitted maximal effect. Summed up:
(§1)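 Cell viability, CellTiter-Glo luminescence; 500-1,000 cells/well, 8- or 11-point titration, 48 h compound exposure at 37 degrees C, 5% CO2. Controls: DMSO neutral, bortezomib 2.3 µM final as positive.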

Assay [6] in a line: qHTS of pediatric cancer cell lines to identify multiple opportunities for drug repurposing: Primary screen for SK-N-MC cells (AID 1347093). Further: potency means the concentration at half of the fitted maximal effect. The method in brief: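 Metabolically active cells were quantified by ATP-dependent luminescence (CellTiter-Glo, 15 min at room temperature) following 48 h treatment. Cells had been plated at 500-1,000 per well and settled for 5 h beforehand.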

Assay [7] in a line: qHTS of pediatric cancer cell lines to identify multiple opportunities for drug repurposing: Primary screen for BT-37 cells (AID 1347094). Further: potency means the concentration at half of the fitted maximal effect. The method in brief:
(§2)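 Quantitative HTS format: each compound titrated (MIPE 11 points from 0.78 nM, NPC 8 points from 0.59 nM) onto cells plated 5 hours earlier. After 48 h at 37 degrees C, CellTiter-Glo luminescence was recorded.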

Assay [8] in a line: qHTS of pediatric cancer cell lines to identify multiple opportunities for drug repurposing: Primary screen for NB-EBc1 cells (AID 1347095). Further: potency means the concentration at half of the fitted maximal effect. The method in brief:
as §2

Assay [9] in a line: qHTS of pediatric cancer cell lines to identify multiple opportunities for drug repurposing: Primary screen for SJ-GBM2 cells (AID 1347091). Further: potency means the concentration at half of the fitted maximal effect. Summed up: as §1
The nature of assay [10]: qHTS of pediatric cancer cell lines to identify multiple opportunities for drug repurposing: Primary screen for A673 cells (AID 1347092). Further: nearly all actives have a fitted effect of over 45% in size. Further: potency means the concentration at half of the fitted maximal effect. Summed up: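 48 h compound exposure, A673, 500-1,000 cells/well, 37 degrees C/5% CO2. MIPE: 11-point, 0.78 nM-46 µM; NPC: 8-point, 0.59 nM-46 µM (final). Readout CellTiter-Glo luminescence after 15 min RT.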
Assay [11] can be described thus: qHTS of pediatric cancer cell lines to identify multiple opportunities for drug repurposing: Primary screen for U-2 OS cells (AID 1347096). Further: nearly all actives have a fitted effect of over 50% in size. Summed up:
(§3)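 Cells (500-1,000/well) rested 5 h, then received compounds for 48 h; metabolically active cells were measured by CellTiter-Glo luminescence. Final concentrations spanned up to 46 µM (MIPE, 11-point) or 0.59 nM-46 µM (NPC, 8-point) in primary screens, 11-point in follow-ups.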

Assay [12] in a line: qHTS of pediatric cancer cell lines to identify multiple opportunities for drug repurposing: Primary screen for Saos-2 cells (AID 1347097). Further: nearly all actives have a fitted effect of over 40% in size. Further: potency means the concentration at half of the fitted maximal effect. Summed up: as §2
Assay [13] is described as follows: qHTS of pediatric cancer cell lines to identify multiple opportunities for drug repurposing: Primary screen for NB1643 cells (AID 1347099). Further: nearly all actives have a fitted effect of over 50% in size. Further: potency means the concentration at half of the fitted maximal effect. Summed up: as §2
Assay [14] can be described thus: qHTS of pediatric cancer cell lines to identify multiple opportunities for drug repurposing: Primary screen for SK-N-SH cells (AID 1347098). Further: nearly all actives have a fitted effect of over 65% in size. Further: potency means the concentration at half of the fitted maximal effect. The method in brief: as §3
Assay [15] can be described thus: Natriuretic polypeptide receptor (hNpr1) antagonism - Pilot counterscreen GloSensor control cell line (AID 1347045; calls by dose curve; further: series mostly up to about 38 µM). Summed up:
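This counterscreen uses HEK293 cells expressing the GIP/pGS-40F cGMP biosensor. Compound-treated cells are challenged with 50 uM sodium nitroprusside, and the luciferase signal is compared before and after stimulation.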
Background: The purpose of a counterscreen is to sort out artefacts and off-target activity.

Assay [16] has as its target Atrial natriuretic peptide receptor 2 (Homo sapiens) (UniProt P20594). The assay is described as follows: Natriuretic polypeptide receptor (hNpr2) antagonism - Pilot subtype selectivity assay (AID 1347050; calls by dose curve). Summed up: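 Pilot selectivity screen against hNpr2: HEK293 cGMP-sensor cells are treated with LOPAC1280 compounds, then with hNppC peptide at 1 nM final. The cGMP-driven luminescence change over 20 min at room temperature is the read-out.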

For assay [17], the target named is T1, Tyrosine-protein phosphatase non-receptor type substrate 1 (Homo sapiens) + Leukocyte surface antigen CD47 (Homo sapiens) (UniProt P78324+Q08722). The assay is described as follows: CD47-SIRPalpha protein protein interaction - LANCE assay qHTS validation (AID 1347057; active means well fitted curve in the direction sought with a large enough effect in the signal ratio, with a control signal flat, not every such curve was filed as active; the % refers to the signal ratio; further: series mostly up to about 38 µM). Summed up: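 First, His-tagged CD47 and Eu-labelled anti-His antibody met the compound for 30 min; next, site-specifically biotinylated SIRPalpha was added for 30 min; finally streptavidin-APC was added before reading the TR-FRET ratio.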
T1 sequence (P78324 whole entry, looked up): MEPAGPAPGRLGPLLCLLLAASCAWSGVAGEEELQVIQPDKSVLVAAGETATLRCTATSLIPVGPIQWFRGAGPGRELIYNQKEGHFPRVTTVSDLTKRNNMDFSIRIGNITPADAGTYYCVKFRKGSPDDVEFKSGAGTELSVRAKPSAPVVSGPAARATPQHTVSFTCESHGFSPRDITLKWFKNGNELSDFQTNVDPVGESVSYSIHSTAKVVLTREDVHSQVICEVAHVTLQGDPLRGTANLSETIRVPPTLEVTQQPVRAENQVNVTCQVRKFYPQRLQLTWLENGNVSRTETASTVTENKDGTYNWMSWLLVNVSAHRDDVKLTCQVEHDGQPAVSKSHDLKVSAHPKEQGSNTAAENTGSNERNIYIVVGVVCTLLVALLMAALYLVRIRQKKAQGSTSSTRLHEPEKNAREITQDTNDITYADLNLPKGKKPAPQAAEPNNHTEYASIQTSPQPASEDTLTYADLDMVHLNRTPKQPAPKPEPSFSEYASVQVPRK
T1 sequence (Q08722 whole entry, looked up): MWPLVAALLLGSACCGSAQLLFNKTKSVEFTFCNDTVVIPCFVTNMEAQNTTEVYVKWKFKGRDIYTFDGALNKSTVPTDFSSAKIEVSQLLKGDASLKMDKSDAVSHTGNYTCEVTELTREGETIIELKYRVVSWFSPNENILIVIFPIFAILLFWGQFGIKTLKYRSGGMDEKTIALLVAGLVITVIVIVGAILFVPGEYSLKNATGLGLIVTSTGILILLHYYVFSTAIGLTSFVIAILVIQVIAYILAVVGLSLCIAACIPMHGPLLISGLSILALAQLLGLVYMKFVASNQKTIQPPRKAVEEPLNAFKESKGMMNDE
(In general: Time-resolved FRET reads energy transfer from a long-lived donor to a nearby acceptor.)

Assay [18] has as its target T1, Tyrosine-protein phosphatase non-receptor type substrate 1 (Homo sapiens) + Leukocyte surface antigen CD47 (Homo sapiens). The assay is described as follows: CD47-SIRPalpha protein protein interaction - HTRF assay qHTS validation (AID 1347058; active means well fitted curve in the direction sought with a large enough effect in the signal ratio, not every such curve was filed as active; the % refers to the signal ratio;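 further: recombinant soluble extracellular CD47 with His tag and biotinylated SIRPalpha domains; series mostly up to about 38 µM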). Summed up: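 TR-FRET read (Ch1/Ch2 ratio) of soluble extracellular CD47 and Avi-biotinylated SIRPalpha domains in PBS pH 7.4 with 0.05% IGEPAL; 7-point compound titration. Sequential 30 min room-temperature steps; non-biotinylated SIRPalpha as control inhibitor.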

For assay [19] the target is unchanged. The assay is described as follows: CD47-SIRPalpha protein protein interaction - Alpha assay qHTS validation (AID 1347059).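 Further: bead proximity luminescence from CD47 binding SIRPalpha after compound preincubation with SIRPalpha.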 Summed up: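 Binding is measured by AlphaScreen proximity: Ni-NTA acceptor beads capture His-CD47, streptavidin donor beads capture biotin-SIRPalpha. Each of three additions (SIRPalpha with compound, CD47, beads) incubates 30 min at room temperature protected from light.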

The target of assay [20] is Parathyroid hormone/parathyroid hormone-related peptide receptor (Homo sapiens) (UniProt Q03431). The assay is described as follows: qHTS for PTHR1 Agonists: Optimization Screen against the NCGC LOPAC library (AID 1347079).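 Further: GloSensor cAMP luminescence in HEK-293 GP2 cells expressing human PTHR1 with IBMX.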 The method in brief:
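Compounds were tested across a qHTS titration. PTHR1-expressing GP2 cells report cAMP rises via GloSensor luminescence after 1 hr compound exposure at 37C with IBMX present.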

Molecules are shown by their SMILES. Several values for one entry are separate records, joined by “and”; a condition that tells them apart may be missing. Identical values can stand only once. Inconclusive results are not listed. More than one record can exist for a structure, and the calls need not agree. Activity calls are given as the source filed them. Unless noted, the call rests on the fitted dose curve; in most records, active means well fitted curve in the direction sought with a large enough effect; inconclusive means small, poorly fitted or top-dose-only effect, or another doubt; inactive means no such curve, though single readings can be large; an effect the other way counts as inactive or inconclusive.

Parathyroid hormone/parathyroid hormone-related peptide receptor (Homo sapiens), sequence (Q03431 whole entry, looked up): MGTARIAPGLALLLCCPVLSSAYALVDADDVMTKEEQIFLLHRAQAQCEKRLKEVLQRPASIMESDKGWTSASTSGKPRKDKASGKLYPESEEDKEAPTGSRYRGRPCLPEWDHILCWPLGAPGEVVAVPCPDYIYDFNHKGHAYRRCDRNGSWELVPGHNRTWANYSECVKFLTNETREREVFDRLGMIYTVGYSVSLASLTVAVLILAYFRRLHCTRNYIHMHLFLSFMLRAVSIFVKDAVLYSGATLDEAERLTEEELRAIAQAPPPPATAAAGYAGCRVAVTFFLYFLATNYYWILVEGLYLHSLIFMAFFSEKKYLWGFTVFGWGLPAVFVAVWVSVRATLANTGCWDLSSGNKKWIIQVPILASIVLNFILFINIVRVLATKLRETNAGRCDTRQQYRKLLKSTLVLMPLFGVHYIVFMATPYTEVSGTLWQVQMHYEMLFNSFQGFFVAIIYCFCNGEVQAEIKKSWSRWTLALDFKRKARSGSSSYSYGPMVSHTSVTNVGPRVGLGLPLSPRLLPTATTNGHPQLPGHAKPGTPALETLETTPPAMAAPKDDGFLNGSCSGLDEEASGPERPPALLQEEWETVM
Atrial natriuretic peptide receptor 2 (Homo sapiens), sequence (P20594 whole entry, looked up): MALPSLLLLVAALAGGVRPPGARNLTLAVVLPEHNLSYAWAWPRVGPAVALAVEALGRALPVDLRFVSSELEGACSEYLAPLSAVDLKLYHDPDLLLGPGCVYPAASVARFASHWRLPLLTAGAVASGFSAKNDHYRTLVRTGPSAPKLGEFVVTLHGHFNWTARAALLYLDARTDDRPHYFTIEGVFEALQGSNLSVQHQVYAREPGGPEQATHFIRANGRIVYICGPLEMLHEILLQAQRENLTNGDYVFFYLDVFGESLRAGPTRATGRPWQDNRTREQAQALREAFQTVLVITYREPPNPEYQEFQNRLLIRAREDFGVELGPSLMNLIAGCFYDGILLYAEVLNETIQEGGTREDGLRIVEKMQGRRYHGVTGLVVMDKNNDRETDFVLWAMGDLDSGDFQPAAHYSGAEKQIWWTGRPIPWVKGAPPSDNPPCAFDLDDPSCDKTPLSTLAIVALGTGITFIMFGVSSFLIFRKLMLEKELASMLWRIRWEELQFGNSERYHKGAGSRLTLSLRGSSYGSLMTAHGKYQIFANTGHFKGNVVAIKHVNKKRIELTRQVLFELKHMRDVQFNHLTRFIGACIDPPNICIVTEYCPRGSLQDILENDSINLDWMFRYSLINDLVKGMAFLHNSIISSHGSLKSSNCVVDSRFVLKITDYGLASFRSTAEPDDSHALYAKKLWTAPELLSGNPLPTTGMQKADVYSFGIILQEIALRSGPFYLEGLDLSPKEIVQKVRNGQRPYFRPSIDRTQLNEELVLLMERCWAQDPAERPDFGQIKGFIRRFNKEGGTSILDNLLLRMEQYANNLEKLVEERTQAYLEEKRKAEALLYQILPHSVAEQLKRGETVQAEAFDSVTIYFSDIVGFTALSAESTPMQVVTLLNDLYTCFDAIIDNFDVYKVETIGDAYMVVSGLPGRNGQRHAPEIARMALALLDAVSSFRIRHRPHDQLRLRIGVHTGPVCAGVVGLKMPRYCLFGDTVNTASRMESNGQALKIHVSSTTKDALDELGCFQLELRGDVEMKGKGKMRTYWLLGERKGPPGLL

For the compound `CNC(=O)c1ccc2cc(C3(O)CCn4cncc43)ccc2c1` (stereo not given), the Potency entry in [1], in [2], in assay [3], in [4], in [5] and in assay [6] was “inactive” in each case. The Potency result in assay [7] and in [8] was “inactive” throughout.
As for `CN(C)CCC=C1c2ccccc2COc2ccc(CC(=O)O)cc21`, the Potency entry in assay [1], in [2], in assay [3], in assay [4], in [5] and in [9] was “inactive” throughout. The Potency result in assay [7], in assay [8], in assay [11] and in assay [12] was “inactive” throughout. Also, in [10], the Potency was 18.7 µM (active).
Consider `CCN(CC)CCOc1ccc(C(=C(Cl)c2ccccc2)c2ccccc2)cc1`, for which the Potency result in [1], in [2], in assay [3], in assay [4], in assay [5] and in assay [7] was “inactive” each time. The Potency entry in [8] and in [11] was “inactive” in each case. The Potency in assay [10] was 29.6 µM (active); in assay [6] it was 14.8 µM (active).
For `COc1cccc([C@@H](C)NCCCc2ccccc2Cl)c1`, the Potency entry in [1], in assay [2], in [3], in [4], in assay [7] and in assay [11] was “inactive” in each case. In addition, in assay [12], the Potency entry was “inactive”. The Potency in [6] was 11.8 µM (active); in [13], 20.9 µM (active).
In the case of `CCOC(=O)O[C@]1(C(=O)OCCl)CC[C@@H]2[C@H]3CCC4=CC(=O)C=C[C@]4(C)[C@@H]3[C@@H](O)C[C@@]21C`, the Potency result in assay [1], in assay [2], in assay [4], in assay [5], in assay [10] and in [6] was “inactive” each time. The Potency result in [7], in assay [8], in assay [12], in assay [14] and in assay [13] was “inactive” in each case.
As for `O=c1c(O)c(-c2ccc(O)cc2)oc2cc(O)cc(O)c12`, the Potency entry in [1], in [2], in [3], in [4], in [11] and in [12] was “inactive” each time. For the same compound, the Potency in assay [9] was 14.8 µM (active); in [10], 14.8 µM (active); in assay [6], 11.8 µM (active); in assay [8], 9.35 µM (active); in assay [13] it was 11.8 µM (active).
As for `O=C(O)CCc1nc(-c2ccccc2)c(-c2ccccc2)o1`, the Potency entry in [1], in [2], in [15], in assay [3], in assay [4] and in assay [5] was “inactive” in each case. The Potency entry in assay [9], in [10], in [6], in [7], in assay [8] and in [11] was “inactive” in each case. The Potency entry in [12], in [14] and in assay [13] was “inactive” throughout. For the same compound, the call in [16], in assay [17], in assay [18], in [19] and in [20] was inactive.
Take `CC[C@H]1OC(=O)[C@H](C)[C@@H](O[C@H]2C[C@@](C)(OC)[C@@H](O)[C@H](C)O2)[C@H](C)[C@@H](O[C@@H]2O[C@H](C)C[C@H](N(C)C)[C@@H]2O)[C@](C)(O)C[C@@H](C)CN(C)[C@H](C)[C@@H](O)[C@]1(C)O`: the Potency result in assay [1], in [2], in [3], in [4], in assay [5] and in assay [9] was “inactive” throughout. Further, the Potency result in assay [10], in assay [6], in assay [8], in [11] and in assay [13] was “inactive” in each case.
As to `O=C(O)c1ccccc1C(=O)Nc1ccc(-c2ccccc2)cc1`, the Potency entry in assay [1], in assay [2], in assay [4], in assay [5], in [9] and in [6] was “inactive” in each case. Further, the Potency result in [7], in assay [8], in assay [11], in [12] and in [13] was “inactive” throughout.
On to `COc1cc2c(cc1OC)CN(CCc1ccc(NC(=O)c3cc(OC)c(OC)cc3NC(=O)c3cnc4ccccc4c3)cc1)CC2`, for which the Potency entry in assay [1], in [2], in assay [3], in [4], in assay [5] and in [9] was “inactive” each time. Moreover, the Potency entry in assay [8] is “inactive”. Besides, the results for the Potency in [6], in assay [14] and in assay [13] were 10.5 µM (active), 19.2 µM (active) and 14.8 µM (active), respectively.
For the compound `CC(C)[C@H](CO)Nc1nc(Nc2ccc(C(=O)O)c(Cl)c2)c2ncn(C(C)C)c2n1`, the Potency entry in assay [1], in assay [2], in assay [3] and in assay [11] was “inactive” throughout. Moreover, the figures for the Potency in assay [8] and in assay [12] were 23.5 µM (active) and 18.7 µM (active), respectively.
Turning to `O=C(O)CCC1CCC(c2cc(F)ccc2F)(S(=O)(=O)c2ccc(Cl)cc2)CC1` (stereo not given), the Potency entry in assay [1], in assay [2], in assay [3], in [4], in assay [8] and in assay [14] was “inactive” throughout. Moreover, the Potency in [5] is 11.8 µM (active); in assay [10], 1.48 µM (active); in assay [6], 0.0662 µM (active).
As for `O=C(O)c1ccc(-c2c[nH]c3ncc(-c4ccccc4)cc23)cc1C1CCCC1`, the Potency entry in [1], in assay [3], in assay [4], in assay [5], in assay [7] and in [8] was “inactive” in each case. Besides, the Potency entry in assay [11] and in assay [12] was “inactive” each time. In addition, the Potency result in assay [2] was “inactive and 3.66 µM (active)”; in assay [6], 0.166 µM (active).
With `COc1cccc(-c2cc(=O)c3ccccc3o2)c1N`, the Potency entry in [1], in [2], in assay [3], in assay [9], in assay [7] and in assay [8] was “inactive” each time. Also, the Potency entry in [11] and in assay [12] was “inactive” throughout. The outcome in [17], in assay [19] and in assay [20] was inactive. Besides, the Potency in assay [6] was 0.662 µM (active).
As for `COc1ccc(-c2nc(N3CCOCC3)c3sc(CN(C)c4ncc(C(=O)NO)cn4)cc3n2)cn1`, the Potency in assay [1] is 0.164 µM (active); in assay [2] it was 20.9 nM (active) and 231 nM (active); in [4] it was 0.0415 µM (active); in [5], 0.0118 µM (active); in assay [9], 0.0066 µM (active); in assay [10] it was 0.0935 µM (active). Further, the Potency in assay [6] is 0.001 µM (active); in assay [7], 0.0069 µM (active); in assay [8] it was 0.001 µM (active); in [12] it was 0.0066 µM (active); in assay [14] it was 0.0341 µM (active).
